Assay outcomes: PubChem, ICCB-Longwood Screening Facility, Harvard Medical School
AID504770: growth inhibitors of E. coli YBA685 in a screen for V. cholerae RctB (chromosome II replication) inhibitors; z-score (concentration not given with the values); 130,000 compounds, 0.27% hits; E. coli YBA685 rctB-dependent plasmid, OD600 growth, 3 h; hits give low values; in the data active = z-score below about -2, passing the limit was not always enough
MenB inh: blocks the Mycobacterium tuberculosis MenB enzyme. MenB enzyme assay, absorbance read-out. inhibition, % (no concentration beside the values). 100,000 compounds, 0.43% hits; in the data active = inhibition above about 21%, passing the limit was not always enough
MbtI inh: blocks the Mycobacterium tuberculosis siderophore enzyme MbtI; inhibition, % (no concentration beside the values); purified MbtI enzyme, fluorescence intensity read-out; 100,000 compounds, 0.89% hits; in the data active = inhibition mostly above about 56%, no sharp cut-off; inactive = mostly below about 77%
Target sequence (P9WFX0 whole entry, looked up): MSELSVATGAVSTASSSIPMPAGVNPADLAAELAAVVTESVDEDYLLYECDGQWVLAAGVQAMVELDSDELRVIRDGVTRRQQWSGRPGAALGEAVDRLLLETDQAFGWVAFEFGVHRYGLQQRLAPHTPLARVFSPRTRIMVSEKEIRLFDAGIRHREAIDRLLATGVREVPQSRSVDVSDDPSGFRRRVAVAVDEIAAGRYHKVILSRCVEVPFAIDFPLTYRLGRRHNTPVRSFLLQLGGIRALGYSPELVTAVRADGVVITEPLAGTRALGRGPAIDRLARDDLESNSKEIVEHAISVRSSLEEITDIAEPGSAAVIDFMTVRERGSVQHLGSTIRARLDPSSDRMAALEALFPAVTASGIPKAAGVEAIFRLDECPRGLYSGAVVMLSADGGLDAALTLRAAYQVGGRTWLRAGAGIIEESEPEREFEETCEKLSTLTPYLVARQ
Polio RdRp inh: inhibitors of poliovirus RNA polymerase binding and polymerization; % elongation, % (compound at 16.7 µg/mL); poliovirus polymerase elongation, fluorescence polarization; hits give low values; 150,000 compounds, 0.66% hits; AID 588519; P03300; in the data active = % elongation below about 90%
Hits are given with their value; i = inactive; nt = no result shown. The list is not random: actives were taken first. Their share in the collection is about 1.4%.

SMILES	AID504770	MenB inh	MbtI inh	Polio RdRp inh
COc1ccc(-c2nc(=O)[nH]c(=O)[nH]2)cc1	i	i	i	i
C[C@H]1COc2c(N3CCN(C)CC3)c(F)cc3c(=O)c(C(=O)O)cn1c23	-4.4	i	i	i
O=C(Cn1cnc2ccccc21)Nc1ccccc1	i	i	i	i
CC(=O)Nc1ccc(S(=O)(=O)N=S(C)(C)=O)cc1	i	i	i	i
Cc1ccc2nc(NCc3ccccc3)[nH]c2c1	-2.2	i	i	i
CCOC(=O)c1c(NC(=O)c2cc(C)on2)sc(C)c1C	nt	nt	nt	78
CC1CCCC(C)N1Cn1nc2sc3ccccc3n2c1=S (centres undefined)	i	i	97.6	i
NC1CCc2cc(O)c(O)cc2C1 (centres undefined)	nt	nt	93	i
COc1ccc2c(c1)C(C(C#N)C#N)c1c(nc(N)c(C#N)c1N)O2 (centres undefined)	-3	i	i	i
CC(=O)c1ccc(NC(=O)CSc2ccc3nc(-c4ccccc4)cn3n2)cc1	nt	nt	nt	i
CCCn1c(SCC(=O)N2CCCC2)nnc1C(C)C	-3.1	i	i	i
O=C(O)C1CSC(c2cccnc2)=N1 (centres undefined)	i	nt	i	nt
O=C(NNc1ccccc1C(F)(F)F)c1ccno1	i	i	i	i
CCCCN(C)C(=O)C1CCC(CNS(=O)(=O)c2ccc3c(c2)CC(C)N3C(C)=O)CC1 (centres undefined)	nt	nt	nt	15.0
COc1ccccc1NC(=O)CSc1nc2n[nH]c(C)c2c(=N)n1-c1ccc(C)c(Cl)c1	i	i	i	i
CC(C)(CN)C(O)C(=O)O (centres undefined)	i	i	i	i
CCOc1ccc(/C=C/C(=O)Nc2sc3c(c2C(=O)OC)C(C(=O)OC)CC3)cc1 (centres undefined)	nt	nt	nt	79
Cc1cc(C)nc(SCc2ccc(-c3nnc4n3CCCCC4)cc2)n1	i	i	i	i
Clc1ccc(Nc2nnns2)cc1	i	i	58.8	i
Cc1cccc(Nc2nc3nonc3nc2Cl)c1	i	i	nt	48
CCO/C=C1\C(=O)N(c2ccccc2)C(=O)c2ccccc21	i	nt	i	80
O=c1[nH]snc1N1CCOCC1	i	nt	i	nt
Cc1c(Cl)cccc1N1C(=O)C=CC1=O	-2.6	nt	99	i
CC(=O)Nc1ccc(S(=O)(=O)n2nccc2-c2ccc(-c3cccs3)s2)cc1	i	nt	nt	nt
CCOc1ccc(CCNC(=O)c2cnc3c(-c4ccc(F)cc4)c(C)nn3c2C)cc1	nt	nt	nt	i
SMILES	AID504770	MenB inh	MbtI inh	Polio RdRp inh
CC(NS(=O)(=O)c1ccc(Br)cc1)C(=O)NCc1ccco1 (centres undefined)	i	37	i	i
CS(=O)(=O)c1ncc(Cl)c(C(=O)Nc2cccc(Cl)c2)n1	i	i	81	i
O=C(O)CSC1=NC2CCCCC2N1 (centres undefined)	i	33	i	i
CC(C)n1nc(C(=O)OCc2cc(=O)n3c4c(sc3n2)CCCC4)c2ccccc2c1=O	i	i	i	i
CNC(=O)c1sc(CN2C(=O)c3ccccc3S2(=O)=O)nc1C	i	i	92.0	65.0
Nc1nc(N)nc(-c2ccccc2)n1	i	i	i	i
c1ccc(N=c2[n-][n+](-c3ccccc3)cn2-c2ccccc2)cc1	i	i	nt	85.0
CCC(C)NS(=O)(=O)c1ccc(S(=O)(=O)N(Cc2ccc(C)o2)C2CCCC2)cc1 (centres undefined)	i	33	i	i
CCOC(=O)C1=C(CSc2nnc(-c3cccs3)n2-c2ccccc2)NC(=O)NC1C (centres undefined)	-2.45	i	i	i
C=CCN1C(=O)NC(=O)/C(=C/c2ccco2)C1=O	i	i	98	i
COc1cccc(C2N(c3ccccc3)C(=O)N3CCCN23)c1 (centres undefined)	i	i	i	i
CCC(C(=O)N1CCCC1)n1nc(C)c2sc3ccccc3c2c1=O (centres undefined)	i	i	i	i
CNC(=O)COC(=O)c1ccc(C#N)cc1	i	i	i	i
CC1C(=O)NN=C1C(=O)N/N=C\c1cccnc1 (centres undefined)	i	35	i	i
COC(=O)c1c(-c2cccs2)csc1NC(=O)c1cc(OC)c(OC)c(OC)c1	nt	nt	nt	73
Cc1ccc(C)n1-c1n[nH]c(=S)s1	i	i	i	i
O=c1[nH]nc(SCc2ccccc2)c(=O)[nH]1	i	nt	i	nt
COc1ccccc1C(=O)NCC(=O)O	i	34.7	i	i
CC(C)Oc1ccccc1CN	i	32	i	i
CC(=O)N1C(C(=O)O)Cc2c([nH]c3ccccc23)C1(C)C (centres undefined)	i	i	nt	i
CC(C)c1ccc(S(=O)(=O)/N=C2/C=C(Sc3ncn[nH]3)C(=O)c3ccccc32)cc1	i	i	i	66.0
CCN1CN=C(Nc2nc(C)c3cc(C)ccc3n2)NC1	i	i	i	i
N#CNC1=NC(c2ccccc2)C2=C(N1)/C(=C\c1ccccc1)CCC2 (centres undefined)	i	i	i	i
Cc1cc(C(F)(F)F)c(C#N)c(=S)[nH]1	i	i	i	i
Cc1ccc(S(=O)(=O)N(C)c2nc3ccccc3nc2SCC#N)cc1	i	i	97.8	i
SMILES	AID504770	MenB inh	MbtI inh	Polio RdRp inh
CCOc1ccccc1NC(=O)c1c(NC(=O)C(C)Oc2cccc(Cl)c2)sc2c1CCCCC2 (centres undefined)	nt	nt	nt	i
COc1cc(S(=O)(=O)N2CCN(Cc3ccccc3)CC2)c(OC)cc1Cl	i	nt	nt	nt
O=C(Nc1ccccc1)Nc1ccc2nnsc2c1	i	i	i	i
CN1C(=O)NC(=O)/C(=C\C=C\c2ccco2)C1=O	i	i	i	i
C=CCNC(=S)N1CCC(C(=O)c2ccc(C)cc2)CC1	i	i	i	i
Cc1cccc(NC(=O)c2c(NC(=O)c3ccccc3)sc3c2CCC3)c1	nt	nt	nt	i
CS(=O)(=O)c1nc2ccccc2s1	i	i	nt	89.0
COC(=O)C1=C(C)NC(=S)NC1c1cn(-c2ccccc2)nc1-c1cccs1 (centres undefined)	i	i	nt	i
COC(=O)CSc1nc2ccccc2s1	i	i	i	i
CCS(=O)(=O)c1ncc(Cl)c(C(=O)Nc2ccc(Cl)cc2)n1	i	i	62.9	i
CCc1nc2ccc(NC(C)=O)cc2c(=O)n1Cc1ccccc1	i	i	i	i
CO[C@@]12[C@@H]3NC3CN1C1=C(C(=O)C(N)=C(C)C1=O)[C@@H]2COC(N)=O (some centres undefined)	-5.15	i	i	i
COc1ccccc1NS(=O)(=O)c1ccc2oc(=S)n(CN3CCCC3)c2c1	i	i	i	i
Cc1cc(C)nc(SCc2csc(N)n2)n1	i	i	i	i
CNC(=O)c1ccc(CN2CCc3ccccc3C2)cc1	i	27	i	i
O=C(NCc1ccco1)C1=NN(c2ccccc2)C(=O)CC1	i	i	i	i
CC1(C)C2CC=C(/C=N/O)C1C2 (centres undefined)	i	i	i	i
COC(=O)c1c(NC(=O)CCCOc2ccc(C)cc2)sc2c1CCCC2	nt	nt	nt	i
CCC(C)N1CCN(Cc2cc(OC)c(OC)cc2OC)CC1 (centres undefined)	i	36.5	i	i
CO/N=C1\CN(c2nc3c(cc2F)c(=O)c(C(=O)O)cn3C2CC2)CC1CN (centres undefined)	-3.6	i	nt	i
Cc1c(C#N)c(/N=C/c2c(O)[nH]c(=O)[nH]c2=O)n(C2CCCCC2)c1C	i	i	i	i
O=c1cccc2n1CC1CC2CN(c2nc(N3CCCCC3)nc(N3CCCCC3)n2)C1 (centres undefined)	-2.7	i	i	i
